The record followed here is PubChem BioAssay (EPA / NIEHS).

Inconclusive results are not listed. Activity calls are given as the source filed them. Rule for the calls: active = hit-call score of the fitted dose curve at least 0.9, where 1 is the maximum; inconclusive = response in the unintended direction; inactive = score below 0.9.

Sequence of Estrogen receptor (Homo sapiens) (P03372 whole entry, looked up): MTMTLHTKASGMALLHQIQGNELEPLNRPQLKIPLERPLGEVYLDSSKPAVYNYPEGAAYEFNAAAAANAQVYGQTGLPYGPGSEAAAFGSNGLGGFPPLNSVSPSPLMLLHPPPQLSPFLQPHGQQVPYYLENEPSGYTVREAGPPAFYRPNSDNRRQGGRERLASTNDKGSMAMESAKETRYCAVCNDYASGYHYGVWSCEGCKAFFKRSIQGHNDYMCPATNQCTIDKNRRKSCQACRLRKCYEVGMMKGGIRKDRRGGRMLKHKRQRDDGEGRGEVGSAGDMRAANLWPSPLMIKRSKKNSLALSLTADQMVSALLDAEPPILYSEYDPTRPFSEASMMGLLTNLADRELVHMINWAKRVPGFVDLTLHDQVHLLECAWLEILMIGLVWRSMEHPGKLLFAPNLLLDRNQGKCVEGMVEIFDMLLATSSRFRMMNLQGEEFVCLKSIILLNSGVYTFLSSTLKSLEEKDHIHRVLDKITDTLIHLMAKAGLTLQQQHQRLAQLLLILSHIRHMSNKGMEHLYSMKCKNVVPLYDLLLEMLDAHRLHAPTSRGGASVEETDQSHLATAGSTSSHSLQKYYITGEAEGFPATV

The target in the experiment is Estrogen receptor (Homo sapiens) (UniProt P03372). The experiment can be described thus: CCTE_Deisenroth_AIME_384WELL_LUC_Inactive: CCTE's 384-well Estrogen Receptor Transactivation Assay without AIME metabolic competence (ERTA luciferase; metabolism negative), Deisenroth Lab (AID 2284038).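 Note: hits raise estrogen receptor luciferase signal so potencies reflect agonists.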 On the procedure:
CCTE_Deisenroth_AIME_384WELL (AIME metabolism assay) is a cell-based, single-readout assay that uses VM7Luc4E2, a human mammary gland/breast cell line, with measurements taken at 24 hour after chemical dosing in a 384-well plate.CCTE_Deisenroth_AIME_384WELL_LUC_Inactive is one of four assay components measured or calculated from the CCTE_Deisenroth_AIME_384WELL assay. It is designed to make measurements of luciferase induction, a form of inducible reporter, as detected with bioluminescence signals by luciferase-coupled ATP quantitation technology.CCTE_Deisenroth_AIME_384WELL_LUC_Inactive is a component of the CCTE_Deisenroth_AIME_384WELL assay that measures the effect of retroftting the VM7Luc ERTA assay with the Alginate Immobolization of Metabolic Enzymes (AIME) metabolism method. AIME is optimized to impart phase I hepatic metabolism using phenobarbital/beta-naphthoflavone induced hepatic S9 from male Sprague Dawley rats. Parent chemicals are incubated for 2 hours in the AIME assay prior to transfer to the VM7Luc ERTA assay plate. […] This endpoint evaluates reporter induction in metabolism negative mode. Using a type of inducible reporter in VM7Luc cells, gain-of-signal activity can be used to understand changes in the reporter gene as they relate to xenobiotic metabolism and the gene ESR1. This assay endpoint, CCTE_Deisenroth_AIME_384WELL_LUC_Inactive, was analyzed in the positive analysis fitting direction relative to 17beta-estradiol as the positive control in the ERTA assay. To generalize the intended target to other relatable targets, this assay endpoint is annotated to the nuclear receptor intended target family, where the subfamily is steroidal.
The AIME procedure consists of a preparative "pre-stamping" step using a barium chloride/poly-L-lysine (PLL) solution followed by "stamping" the lid in alginate-hepatic S9 (metabolism positive) or alginate-water (metabolism negative) to form microspheres. Once stamping is completed, the AIME lids are placed in duplicate microplates (metabolism positive or negative) containing chemical solutions and incubated for two hours to facilitate metabolic reactions. The conditioned medium, containing parent chemical or metabolites, is then transferred to the cell-based VM7Luc Estrogen Receptor Transactivation Assay (ERTA) for 24 hours. A typical experimental design tests a 10-point concentration series (0.002 - 200 uM) for 8 compounds (96-well format)1 or 32 compounds (384-well format)2 in single technical replicate. AIME assay controls include trans-stilbene (bioactivated control) and ethylparaben (bioinactivated control). ERTA assay plate controls include 17-beta estradiol (positive control) and DMSO (solvent control). Experiments typically comprise a minimum of four experimental replicates (n=4).
For `CCNc1nc(Cl)nc(NC(C)C)n1`, the outcome was inactive.

For the compound `COP(N)(=O)SC` (configuration not stated), the call was inactive.

Regarding `Oc1ccccc1-c1ccccc1`, the result was inactive.

Turning to `C=CCC1=C(C)C(OC(=O)C2C(C=C(C)C)C2(C)C)CC1=O` (configuration not stated), the compound was called inactive.

Consider `O=C(O)c1nc(Cl)ccc1Cl`, for which the result was inactive.

As to `CC1=C(C(=O)Nc2ccccc2)SCCO1`, the compound was classed as inactive.

Turning to `COc1cnc(OC)n2nc(NS(=O)(=O)c3c(OCC(F)F)cccc3C(F)(F)F)nc12`, the AC50 – broadly, the concentration at which the activity in the assay is half-maximal – was 13.7 µM (active).

Turning to `O=C(O)COc1nc(Cl)c(Cl)cc1Cl`, the compound was classed as inactive.

As for `COC(=O)N(OC)c1ccccc1COc1ccn(-c2ccc(Cl)cc2)n1`, the call was inactive.

On to `C=CC1(C)OC(=O)N(c2cc(Cl)cc(Cl)c2)C1=O` (configuration not stated), for which the AC50 is 63.4 µM (active).

Regarding `CC(Oc1ccc(Cl)cc1Cl)C(=O)O` (configuration not stated), the compound was called inactive.

`Cc1c(F)c(F)c(COC(=O)C2C(/C=C(\Cl)C(F)(F)F)C2(C)C)c(F)c1F` (configuration not stated): the result was inactive.
